# Most compounds without a hit are left out; they make up all but 4% or so of the library.
# Peg3 prom inh = Peg3 promoter activity inhibition; HeLa PEG-Prom luciferase reporter, luminescence, overnight; inhibition, % at 20 µM; 1.7% of 360,000 active; AID 588405;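 active means inhibition of at least 50% at 20 µM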
# HIF-2a inh = blocks HIF-2a reporter activity. 786-0 RCC cells HIF-2a reporter, luciferase luminescence, overnight. inhibition, % at 18.8 µM. 0.72% of 360,000 active. AID 624352;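 active means inhibition of the luminescence signal of 40% or more relative to plate controls, in a single-dose primary screen at 18.75 µM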
# TWEAK-Fn14 inh = inhibitors of TWEAK-Fn14 interaction signaling | TWEAK-stimulated Fn14 reporter cells, luciferase luminescence, 8 h | inhibition, % at 10 µM | 2% of 360,000 active | AID 1159606; in the data active means inhibition above about 50%
# KKLEB tox = CF airway cell cytotoxicity counter-screen | KKLEB CF airway cells viability, ATPlite luminescence, overnight; hits give low values; cells stimulated with P. aeruginosa culture filtrate | activity change (cytotoxicity), % at 5 µM | 0.36% of 360,000 active;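 active means corrected activity change at or below -50% at 5 µM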
# CF NFkB block = inhibitors of cystic fibrosis induced NF-kB; KKLEB NF-kB-GFP reporter, PAF-induced, GFP fluorescence overnight; inhibition, % at 5 µM; 0.86% of 360,000 active;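 active means at least 50% inhibition at 5 µM, scaled per plate between neutral and stimulator controls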;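 further: PAF is a Pseudomonas aeruginosa culture filtrate used as stimulus; plate controls were PAF-stimulated DMSO wells for no effect and unstimulated DMSO wells for full effect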
# TROY NFkB inh = inhibitors of TROY-dependent NF-kB signaling; Q293 LMP1-TROYcd NF-kB luciferase reporter, 4 h; inhibition, % at 10 µM; 0.98% of 360,000 active; AID 1347056;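 active means compounds whose plate-normalised and pattern-corrected inhibition of the luciferase reporter signal at the single screening dose is 50% or more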
# * hit, by the source's call; . = no result given; ! = not active in a repeat.
SMILES,Peg3 prom inh,HIF-2a inh,TWEAK-Fn14 inh,KKLEB tox,CF NFkB block,TROY NFkB inh
CC(NC(=O)COC(=O)c1cc(NS(=O)(=O)c2ccc(Cl)c([N+](=O)[O-])c2)ccc1O)C1CC2CCC1C2 (stereo not given),95.7*,83.9*,-7.5,3.9,-15.6,49.1
COc1ccc(-c2cc(-c3ccc(O)cc3)nc(N)c2C#N)cc1,-9.8,-18.3,2.9,-6.9,-9.6,-8.5
COc1ccc(S(=O)(=O)N2CCCC(C(=O)NCc3ccco3)C2)cc1Cl (stereo not given),11.1,7.2,86.2*,6.2,-13.4,-7.7
Cc1ccccc1-n1c(SCC(=O)O)nc2sc3c(c2c1=O)CCCC3,16.6,12.1,0.0,15.6,11.5,8.5
COc1ccc(/C=N\NC(=O)/C(=C\Nc2nccc(C)n2)NC(=O)c2ccccc2)cc1,-13.7,-11.8,70.7*,-4.6,4.3,.
C[C@H]1CN([C@@H](C)CO)C(=O)c2cccc(NS(=O)(=O)c3cn(C)cn3)c2O[C@H]1CN(C)S(C)(=O)=O,-11.4,-3.1,-0.4,-9.6,-27.3,-5.4
OC(c1cccc(F)c1)c1ncc(-c2ccc(Oc3ccccc3)cc2)[nH]1 (stereo not given),-34.0,-147.3,-2.4,11.2,-29.7,26.1
OCCCn1c(CCNc2nc(-c3ccc(Cl)cc3)cs2)nc2cc(C(F)(F)F)ccc21,-6.6,-23.0,4.4,-4.7,-12.8,-2.5
O=C(CCN1C(=O)c2ccccc2C1=O)Nc1ccc2c(c1)OCCO2,5.1,8.9,14.8,4.3,-1.8,0.2
COc1ccc(/C=C2\SC(=S)N(CCC(=O)N3CCCCC3CCO)C2=O)cc1 (stereo not given),-4.4,58.4*,42.8,4.7,6.2,11.4
COc1ccc(C(=O)Nc2nnc(SCC(=O)NCc3ccco3)s2)c(OC)c1,-38.6,0.6,75.1*,-10.8,-5.0,43.2
O=C(/C=C/Nc1ccc(Br)cc1F)c1ccco1,23.9,9.6,63.3*,-65.2*,-3.6,17.7
COc1ccccc1-c1ocnc1C(=O)N1CCN(C(=O)C(c2ccccc2)c2ccccc2)CC1,18.4,-4.6,14.5,9.1,5.4,8.0
COc1ccc(/C=C2\SC(=S)N(CCC(=O)Nc3ccccc3C(=O)O)C2=O)cc1,-23.6,70.6*,23.6,2.3,1.5,49.8
COc1ccc(-c2nc3ccccn3c2CN2CCN(c3ccccc3F)CC2)cc1,-49.6,-175.1,-16.8,-8.3,9.8,-47.5
CCOc1cc2[nH]c(=S)n(CCc3ccc(OC)c(OC)c3)c(=O)c2cc1OCC,64.0*,12.5,-3.0,-4.5,1.7,-1.3
Nc1cc2sc(-c3ccc(C(=O)O)cc3)nc2cc1Cl,-21.1,-25.2,29.1,-7.2,-12.6,-14.8
O=C(Cn1nnc2ccccc2c1=O)N[C@@H](Cc1c[nH]c2ccccc12)C(=O)O,8.9,17.6,5.0,-15.4,2.2,-15.1
Cc1cc(Nc2ccc(F)cc2)nc(N)n1,-18.5,-12.3,3.7,-5.1,9.2,-2.6
CCOc1ccc2oc(=O)cc(CN3CCN(Cc4ccccc4)CC3)c2c1,20.2,21.8,5.2,7.1,-21.3,-12.7
Cc1ccc(CNC(=O)CN2C(=O)COc3ccc(S(=O)(=O)N4CCCCC4)cc32)o1,0.9,5.6,-8.2,4.9,-9.0,16.7
CN(C)S(=O)(=O)c1cccc(-c2nn(-c3ccccc3)cc2/C=C2\SC(=S)NC2=O)c1,59.9*,0.0,64.4*,-16.8,53.3*,66.8*
O=C(Nc1cccc(S(=O)(=O)NCc2ccco2)c1)c1cc(-c2ccccc2)nc2ccccc12,62.3*,11.3,36.0,2.3,-20.3,13.4
O=C(CSC1=NS(=O)(=O)c2cc(F)ccc2N1)Nc1ccccc1,6.5,5.9,4.7,-1.3,15.1,4.2
CSc1ccccc1NC(=O)COc1ccc(Cl)cc1Cl,-102.9,-185.6,9.7,1.7,-0.9,-56.7
SMILES,Peg3 prom inh,HIF-2a inh,TWEAK-Fn14 inh,KKLEB tox,CF NFkB block,TROY NFkB inh
CCCCNc1c(-c2ccc(SC(C)CC)c(OC)c2)nc2ccc(C)cn12 (stereo not given),93.2*,-155.4,21.1,-3.7,-12.7,-8.4
C[C@@H]1CN([C@@H](C)CO)C(=O)CCCn2nncc2CO[C@H]1CN(C)Cc1ccc(-c2ccccc2)cc1,-11.3,-2.9,5.2,-5.8,5.8,1.3
CCN1CCN(c2cc(C)c3cc(NC(=S)N4CCCC(C)C4)ccc3n2)CC1 (stereo not given),14.5,12.8,85.8*,-14.9,15.8,83.4*
CCCCNC(=S)N(C)/N=C/c1c(F)c(F)c(F)c(F)c1F,71.3*,19.3,-108.2,-1.1,-16.1,-9.3
CC(C)(C)N1C(=O)c2ccc(C(=O)Nc3ccc(C(=O)O)cc3)cc2C1=O,11.1,12.4,12.1,-6.7,9.5,8.4
COc1ccc(OCC(=O)Nn2c(-c3ccc(C)cc3)nc3ccccc3c2=O)cc1,1.6,-0.5,71.9*,-7.4,-1.3,71.6*
O=C(NCCS(=O)(=O)NCc1ccccc1)c1ccc2c(c1)OCO2,5.0,6.7,-1.8,4.9,21.4,-3.8
N#C/C(=N/Nc1ccc(S(=O)(=O)N2CCOCC2)cc1)C(N)=O,10.4,5.7,-1.9,12.6,-8.2,-2.1
COc1cc(NC(=O)c2cccs2)c(C(=O)OCC(=O)c2cc(C)n(-c3ccc(F)cc3)c2C)cc1OC,-12.5,5.6,90.1*,-29.4,19.5,83.2*
COc1cc(CNCCO)cc(Br)c1OCc1ccccc1Cl,40.7,-12.5,0.0,-2.5,2.2,6.1
Oc1ccccc1-c1cc(-c2ccc3c(c2)OCCO3)n[nH]1,-143.0,-166.7,71.1*,6.3,2.7,58.4*
COc1ccc(CCNC(=O)C2COc3ccccc3O2)cc1OC (stereo not given),3.8,4.3,92.9*,-7.0,-3.2,11.6
CCC(C)(C)NC(=O)c1ccc(Sc2nncn2C)c([N+](=O)[O-])c1,5.5,12.7,7.0,-13.4,13.5,8.8
CN(C)CC(C)(C)CNS(=O)(=O)c1ccc(Cl)c(Cl)c1,8.9,15.3,1.5,10.4,-4.6,51.8*!
CC(=O)OCC(=O)[C@H]1CC[C@H]2[C@@H]3CC=C4C[C@@H](O)CC[C@]4(C)[C@H]3CC[C@]12C,24.0,-0.2,-13.2,0.7,5.5,-2.2
N#C/C(=N\Nc1ccc(S(=O)(=O)N2CCCCC2)cc1)C(N)=S,18.7,6.7,50.2*,20.3,8.0,38.0
CC(C)(C)S(=O)(=O)c1nc2ccccc2s1,-4.7,5.6,3.8,-11.9,-0.6,-9.5
Cc1cc(OCC(=O)OCC(=O)c2c(N)n(C)c(=O)n(C)c2=O)ccc1Cl,3.7,6.9,86.1*,-10.2,-19.2,15.2
CC(C)c1nc2sc3c(NCc4ccco4)ncnc3c2c2c1COC(C)(C)C2,26.8,26.7,52.3*,-66.2*,77.8*,.
O=C(Nc1cccc2ncccc12)c1ccc([N+](=O)[O-])o1,51.4*,22.6,18.3,5.5,26.5,12.7
COc1ccccc1N1CCN(C(=O)CSc2ncccc2-c2nc3ccccc3[nH]2)CC1,15.5,-34.8,56.1*,7.4,0.5,-4.6
Cc1c(-c2ccccc2)oc2c(C(=O)N3CCN(c4ccccc4F)CC3)cccc2c1=O,30.7,26.5,54.1*,5.8,40.6,17.6

# Assay outcomes from PubChem BioAssay.
